Data reported in PubChem BioAssay (Tox21).
Inconclusive results are not listed. Active and inactive are the calls of the source. Unless noted, calls come from the whole dose curve; as a rule, active = well fitted curve in the direction sought with a large enough effect in the repeat runs; inconclusive = weak or mixed curves; inactive = no such curve, though single readings can be large; an effect the other way counts as inactive or inconclusive.

What was measured:
[1] = qHTS assay to identify aromatase inhibitors - cell viability counter screen (AID 743084);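 note: cells stimulated with testosterone during compound exposure; nearly all actives have a fitted effect of over 55% in size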; note: potency is the fitted concentration of half-maximal effect
[2] = biological target: Aryl hydrocarbon receptor (Homo sapiens) (UniProt P35869); test: qHTS assay to identify small molecule that activate the aryl hydrocarbon receptor (AhR) signaling pathway (AID 743085); note: nearly all actives have a fitted effect of over 15% in size; note: potency is the fitted concentration of half-maximal effect;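 for activation: HG2L7.5c1 human HepG2 liver cells with stably integrated DRE-driven firefly reporter; series mostly up to about 70 µM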
Chain of Aryl hydrocarbon receptor (Homo sapiens) (P35869 whole entry, looked up): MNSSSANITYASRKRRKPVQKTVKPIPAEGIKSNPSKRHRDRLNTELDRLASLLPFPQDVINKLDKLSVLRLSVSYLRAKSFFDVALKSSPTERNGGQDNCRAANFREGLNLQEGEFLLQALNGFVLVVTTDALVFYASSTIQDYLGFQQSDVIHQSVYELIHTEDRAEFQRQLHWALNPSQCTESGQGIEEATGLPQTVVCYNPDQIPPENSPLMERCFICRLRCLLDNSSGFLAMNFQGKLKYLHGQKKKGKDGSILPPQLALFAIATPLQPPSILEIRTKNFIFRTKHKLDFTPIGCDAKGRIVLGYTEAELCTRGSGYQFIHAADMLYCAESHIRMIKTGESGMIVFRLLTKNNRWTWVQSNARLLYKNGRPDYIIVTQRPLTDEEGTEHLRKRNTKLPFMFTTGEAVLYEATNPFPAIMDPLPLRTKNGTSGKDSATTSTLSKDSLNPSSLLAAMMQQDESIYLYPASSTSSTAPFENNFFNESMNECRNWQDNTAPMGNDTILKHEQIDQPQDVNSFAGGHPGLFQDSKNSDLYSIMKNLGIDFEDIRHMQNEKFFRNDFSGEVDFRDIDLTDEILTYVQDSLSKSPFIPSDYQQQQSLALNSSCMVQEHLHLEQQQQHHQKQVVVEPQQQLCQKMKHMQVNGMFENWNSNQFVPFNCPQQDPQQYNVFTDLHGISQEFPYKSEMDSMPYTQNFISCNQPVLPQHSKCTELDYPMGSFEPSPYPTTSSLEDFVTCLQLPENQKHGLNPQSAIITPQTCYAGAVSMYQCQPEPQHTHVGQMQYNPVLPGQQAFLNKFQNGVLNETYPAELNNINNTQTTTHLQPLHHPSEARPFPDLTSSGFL
In short: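 HepG2 cells stably carrying a 20-DRE firefly luciferase reporter (HG2L7.5c1) treated with compound for 24 hr at 37C. Luciferase read by ONE-Glo luminescence, with CellTiter-Fluor viability read first.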

[3] = qHTS assay to identify small molecule that activate the aryl hydrocarbon receptor (AhR) signaling pathway - cell viability counter screen (AID 743086); note: nearly all actives have a fitted effect of over 45% in size; note: potency is the fitted concentration of half-maximal effect
In short: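 HepG2-AhR-luc (HG2L7.5c1) cells, 4000/well, were preincubated 5 h at 37C, exposed to compound in qHTS format for 24 hr at 37C, then given CellTiter-Fluor for 30 min; viability was read as fluorescence in the reporter wells.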

[4] = biological target: Peroxisome proliferator-activated receptor gamma (Homo sapiens) (UniProt P37231); test: qHTS assay to identify small molecule agonists of the peroxisome proliferator-activated receptor gamma (PPARg) signaling pathway (AID 743094; active = well fitted activation curve with a large enough effect in the signal ratio in the repeat runs, not every such curve was filed as active; the % refers to the signal ratio)
Chain of Peroxisome proliferator-activated receptor gamma (Homo sapiens) (P37231 whole entry, looked up): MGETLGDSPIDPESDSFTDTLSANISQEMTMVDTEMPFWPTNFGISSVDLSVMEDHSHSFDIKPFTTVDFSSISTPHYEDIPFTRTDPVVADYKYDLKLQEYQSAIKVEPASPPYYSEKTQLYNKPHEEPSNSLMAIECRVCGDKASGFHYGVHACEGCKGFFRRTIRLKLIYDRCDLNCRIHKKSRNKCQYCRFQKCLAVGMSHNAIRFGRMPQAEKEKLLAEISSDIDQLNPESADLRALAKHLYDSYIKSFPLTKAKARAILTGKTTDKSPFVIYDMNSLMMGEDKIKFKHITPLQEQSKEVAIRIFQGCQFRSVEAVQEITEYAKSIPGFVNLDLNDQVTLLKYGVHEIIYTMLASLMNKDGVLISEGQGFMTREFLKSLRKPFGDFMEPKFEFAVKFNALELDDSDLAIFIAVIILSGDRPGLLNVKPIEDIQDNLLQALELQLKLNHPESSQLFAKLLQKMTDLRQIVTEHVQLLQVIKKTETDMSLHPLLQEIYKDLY
In short: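 Cell-based bla reporter, HEK293H background, PPARg-driven UAS. Pre-incubation 5 h, 37C, 5% CO2. Compound 17 h, 37C. Substrate 1 h RT; fluorescence.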

[5] = qHTS assay to identify small molecule antagonists of the peroxisome proliferator-activated receptor gamma (PPARg) signaling pathway - cell viability counter screen (AID 743194); note: nearly all actives have a fitted effect of over 55% in size
In short: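 PPARg-UAS-bla HEK293H cells were plated, rested 5 h at 37 C, then treated with compounds plus rosiglitazone (50 nM final) for 17 h at 37 C; viability was then read by CellTiter-Glo luminescence after 30 min at room temperature.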

[6] = qHTS assay for small molecule agonists of the antioxidant response element (ARE) signaling pathway - cell viability counter screen (AID 743203; calls by dose curve; note: nearly all actives have a fitted effect of over 55% in size; note: potency is the fitted concentration of half-maximal effect)
In short: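 Measured in the same wells as the beta-lactamase ARE reporter, this read-out is CellTiter-Glo luminescence from HepG2 ARE-bla cells given compounds for 16 hrs.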

[7] = qHTS assay for small molecule activators of the heat shock response signaling pathway - cell viability counter screen (AID 743209); note: nearly all actives have a fitted effect of over 50% in size; note: potency is the fitted concentration of half-maximal effect
In short: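 Same-well multiplex: after 2.5 h room-temperature incubation with LiveBLAzer B/G substrate and fluorescence reading, CellTiter-Glo reagent was added to HSE-bla HeLa cells that had received compound for 5 h at 37 C; luminescence read after 30 min.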

[8] = qHTS assay for small molecule activators of the heat shock response signaling pathway (AID 743210; active = well fitted activation curve with a large enough effect in the signal ratio in the repeat runs, with a control signal flat, not every such curve was filed as active; the % refers to the signal ratio;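 note: HeLa cells with beta-lactamase reporter driven by heat shock elements; series mostly up to about 63 µM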)
In short: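 Activation of heat shock element-controlled beta-lactamase expression is measured in HeLa cells by LiveBLAzer FRET fluorescence, with compound exposure lasting 5 h at 37 C and substrate loading 2.5 h at room temperature.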

[9] = qHTS assay for small molecule agonists of the antioxidant response element (ARE) signaling pathway (AID 743202; active = well fitted activation curve with a large enough effect in the signal ratio in the repeat runs, not every such curve was filed as active; the % refers to the signal ratio; note: potency is the fitted concentration of half-maximal effect)
In short: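 Steps: seed ARE-bla HepG2 cells (2,000/well); incubate 5 h at 37 C; add compounds by pin tool; incubate 16 h at 37 C; add FRET substrate; read fluorescence after 2 h at RT.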

[10] = biological target: Peroxisome proliferator-activated receptor gamma (Homo sapiens) (UniProt P37231); test: qHTS assay to identify small molecule antagonists of the peroxisome proliferator-activated receptor gamma (PPARg) signaling pathway (AID 743191; calls by dose curve; note: series mostly up to about 63 µM; nearly all actives have a fitted effect of over 30% in size)
In short: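 GeneBLAzer PPARg UAS-bla HEK293H cells carrying a UAS-driven beta-lactamase reporter were plated at 3000 cells/well, preincubated 5 h at 37C, then given compound for 17 h at 37C; LiveBLAzer B/G FRET substrate was read after 1 h at room temperature.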

Measured: Potency

c1ccc(CNc2ncnc3c2ncn3C2CCCCO2)cc1 (stereo not given)
active: [2] 8.63 µM
not listed: [9] | [10]
inactive: all other assays above

COc1ccc(C2C(=O)c3ccccc3C2=O)cc1
not listed: [5] | [6] | [10]
inactive: all other assays above

COc1cc(OC)c2ccc(=O)oc2c1
not listed: [8] | [9] | [10]
inactive: all other assays above

CC[C@H]1OC(=O)[C@H](C)[C@@H](O[C@H]2C[C@@](C)(OC)[C@@H](O)[C@H](C)O2)[C@H](C)[C@@H](O[C@@H]2O[C@H](C)C[C@H](N(C)C)[C@H]2O)[C@](C)(O)C[C@@H](C)C(=O)[C@H](C)[C@@H](O)[C@]1(C)O
not listed: [6] | [7] | [10]
inactive: all other assays above

COc1cc(NC(C)CCCN)c2ncccc2c1 (stereo not given)
not listed: [6] | [10]
inactive: all other assays above

CN1C(CSCC(F)(F)F)Nc2cc(Cl)c(S(N)(=O)=O)cc2S1(=O)=O (stereo not given)
not listed: [9] | [10]
inactive: all other assays above

CCCCCCCCCCCCCOS(=O)(=O)O
active: [6] 61.1 µM
not listed: [8] | [9] | [10]
inactive: all other assays above

COC(=O)c1sccc1S(N)(=O)=O
not listed: [9] | [10]
inactive: all other assays above

O=C1[C@@H]2[C@H]3CC[C@H](C3)[C@@H]2C(=O)N1CCCCN1CCN(c2ncccn2)CC1
not listed: [9] | [10]
inactive: all other assays above

CC1CCCO1 (stereo not given)
not listed: [9] | [10]
inactive: all other assays above

CC(=O)OC(C)C[N+](C)(C)C (stereo not given)
not listed: [4] | [8] | [10]
inactive: all other assays above

C1CCCCC1
not listed: [6] | [10]
inactive: all other assays above

CCN(Cc1cccc(S(=O)(=O)O)c1)c1ccc(C(=C2C=CC(=[N+](CC)Cc3cccc(S(=O)(=O)O)c3)C=C2)c2ccc(O)cc2S(=O)(=O)[O-])cc1
active: [1] 29.5 µM | [3] 16.6 µM
inactive: [2] | [4] | [5] | [9] | [8]

CCCCCCCCCCCCCCN(C)C
not listed: [6] | [10]
inactive: all other assays above

Nc1ccc(F)cc1
not listed: [6] | [10]
inactive: all other assays above

c1ccc2sc(SSc3nc4ccccc4s3)nc2c1
active: [9] 13 µM
not listed: [6] | [8] | [10]
inactive: all other assays above

CCSC(=O)N(CC)CC
not listed: [9] | [10]
inactive: all other assays above

CCCCCC
not listed: [4] | [8] | [10]
inactive: all other assays above

COc1cc(NS(=O)(=O)c2ccc(N)cc2)nc(C)n1
not listed: [6] | [10]
inactive: all other assays above

ClC1=C(Cl)C1(Cl)Cl
not listed: [9] | [10]
inactive: all other assays above

CC1CCC(C(C)CS)CC1S (stereo not given)
active: [6] 15.4 µM | [7] 38.9 µM
inactive: [1] | [2] | [3] | [4]

COC(C)(C)OC
not listed: [6] | [7] | [10]
inactive: all other assays above

NC(=O)CCCCC(N)=O
not listed: [8] | [9] | [10]
inactive: all other assays above

CC(C)C1CCC(C(=O)N[C@H](Cc2ccccc2)C(=O)O)CC1 (stereo not given in full)
not listed: [6] | [10]
inactive: all other assays above

CC(=O)NNC(C)=O
not listed: [4] | [8] | [10]
inactive: all other assays above

CC(=O)Oc1cccc(O)c1
not listed: [6] | [9] | [10]
inactive: all other assays above

CCCC(=O)OC(=O)CCC
not listed: [9] | [10]
inactive: all other assays above

CNCc1ccc(NC(=O)c2c[nH]c3c2C(=O)CCC3)cc1
active: [2] 1.54 µM
not listed: [9] | [10]
inactive: all other assays above

O=[N+]([O-])C1(Br)COCOC1
active: [1] 43.3 µM | [7] 49 µM
inactive: [2] | [3] | [4]

COC(=O)CC(C(C)=O)C(=O)OC (stereo not given)
not listed: [9] | [10]
inactive: all other assays above

CC(C)Cc1ccc(CC(=O)O)cc1
inactive: [1] | [2] | [3] | [5] | [9] | [6]

C=Cc1ccc(OC(C)=O)cc1
not listed: [9] | [10]
inactive: all other assays above

NC(=O)c1ccccc1[N+](=O)[O-]
not listed: [9] | [10]
inactive: all other assays above

CCN(CC)CCOc1ccccc1C(=O)CCc1ccccc1
not listed: [4] | [9] | [10]
inactive: all other assays above

O=C(O)c1cccc(C[C@@H]2COc3ccc(OCc4nc5cc(F)ccc5s4)cc3[C@@H]2O)c1
inactive: [1] | [2] | [3] | [7] | [8]

CCCCCCCCCCCSCC(=O)O
active: [7] 49 µM
inactive: [1] | [2] | [3] | [5] | [6]

COc1cc(C(C)=O)ccc1OCCCN1CCC(c2noc3cc(F)ccc23)CC1
inactive: [1] | [2] | [5] | [7] | [8]

CSCC[C@H](NC(=O)[C@H](Cc1c[nH]c2ccccc12)NC(=O)CCNC(=O)OC(C)(C)C)C(=O)N[C@@H](CC(=O)O)C(=O)N[C@@H](Cc1ccccc1)C(N)=O
not listed: [2] | [6] | [8]
inactive: all other assays above
